Laboratory results taken from PubChem BioAssay.
The source made the active and inactive calls.

Assays:
[1] = binders of probe aFSTL3 on microarray, primary screen, stem cell growth factor project, biochemical, small-molecule microarray, fluorescence 635/667 (AID 1064); details: higher = more signal;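 further: measures binding of the biotinylated anti-FSTL3 antibody to printed compounds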
[2] = binders from COS7 lysate, DM2A8 probe, primary screen, torsin A project, cell lysate, small-molecule microarray, fluorescence 635/667 (AID 1065); details: higher = more signal, COS7 lysate expressing mutant human TOR1A
[3] = binders of probe aFGF2 on microarray, primary screen, stem cell growth factor project, biochemical, small-molecule microarray, fluorescence 635/667 (AID 1067); details: higher = more signal;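 further: measures binding of biotinylated aFGF2 protein to printed compounds on slides; z-score merges feature fluorescence and signal-to-noise across triplicate slides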
[4] = binders of probe aFGF10 on microarray, primary screen, stem cell growth factor project, biochemical, small-molecule microarray, fluorescence 635/667 (AID 1071); details: higher = more signal;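 further: score merges 667 nm spot intensity and signal to noise from triplicate slides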
[5] = molecular target: Neurogenic locus notch homolog protein 2 (Homo sapiens) (UniProt Q04721); experiment: Notch2 binders on small-molecule microarrays, primary screen, biochemical, small-molecule microarray, 635 nm fluorescence, stem cell growth factors (AID 1073); details: Notch2 binding, higher = more signal
[6] = molecular target: Pro-neuregulin-1, membrane-bound isoform (Homo sapiens) (UniProt Q02297); experiment: NRG1 binders on small-molecule microarrays, primary screen, psychiatric disease protein project, biochemical, small-molecule microarray, fluorescence 635/667 (AID 1075); details: NRG1 binding, 635 nm fluorescence, higher = more signal;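 further: score combines 667 nm spot fluorescence with signal to noise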
[7] = system: Neuregulin-1 EGF-like domain; experiment: binders of neuregulin-1 EGF-like domain, primary screen, biochemical, small-molecule microarray, 635 nm fluorescence (AID 1081); details: small-molecule microarray binding, higher = more signal;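 further: binding of the protein to compounds printed on small-molecule microarray slides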
[8] = FRG1 promoter luciferase signal modulators, primary screen, FRG1 inhibition for FSHD, cell-based, C2C12 myotubes, firefly/Renilla luciferase, luminescence (AID 1084); details: higher = more signal, called active from +8 up or from −8 down
[9] = binders of probe aFST on microarray, primary screen, stem cell growth factor project, biochemical, small-molecule microarray, fluorescence 635/667 (AID 1086); details: higher = more signal;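 further: score merges 667 nm fluorescence with signal-to-noise of each printed compound spot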
[10] = binders of probe aHhip on microarray, primary screen, stem cell growth factor project, biochemical, small-molecule microarray, fluorescence 635/667 (AID 1087); details: higher = more signal;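 further: score merges spot fluorescence at 667nm with spot signal to noise ratio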
[11] = system: PRMT1 (protein arginine N-methyltransferase 1); experiment: PRMT1 binders on small-molecule microarrays, primary screen, biochemical, small-molecule microarray, 635 nm fluorescence (AID 1088); details: small-molecule microarray binding, higher = more signal;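 further: binding of Prmt1 protein to compounds spotted on small-molecule microarray slides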
[12] = yeast growth modulation, basal conditions, primary screen, YJM789 clinical isolate, OD600, 24 h (AID 1089);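 further: growth of clinical yeast isolate S. cerevisiae YJM 789 seeded 1000 cells per well; test concentration not given here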; details: S. cerevisiae YJM789 growth, higher = more signal, called active from +8 up or from −8 down
[13] = fission yeast growth modulation, primary screen, strain 972, OD600, 24 h, no modulator (AID 1090);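 further: basal condition with compound alone and no growth modifier present; test concentration not given here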; details: S. pombe 972 growth, higher = more signal, called active from +8 up or from −8 down
[14] = S. cerevisiae growth modulation with rapamycin, primary screen, strain BY4716, OD600, 96 h (AID 1091); details: higher = more signal, called active from +8 up or from −8 down; further: test concentration not given here
[15] = molecular target: Torsin-1A-interacting protein 2 (Homo sapiens) (UniProt Q8NFQ8); experiment: LULL1 binders on small-molecule microarray, primary screen, cell lysate, human LULL1 lysate, 635/667 nm fluorescence (AID 1092); details: hLULL1 lysate binding, 635 nm fluorescence, higher = more signal;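 further: probe is lysate of COS7 cells overexpressing human LULL1; score merges per-feature 667 nm fluorescence with signal-to-noise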
[16] = E. coli growth modulation, two-sided OD650, primary screen, E. coli filamentation project, strain DRC41, 24 h (AID 1093); details: OD650, 24 h, higher = more signal, called active from +8 up or from −8 down;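 further: MC1000 strain lacking acrAB efflux and sulA so SOS filamentation is blocked; test concentration not given here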
[17] = small-molecule microarray binders of probe aLefty2, primary screen, biochemical, biotinylated probe, 635/667 nm fluorescence (AID 1094); details: higher = more signal;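 further: score merges spot fluorescence near 667 nm with spot signal-to-noise ratio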
[18] = system: Noggin (protein binding on small-molecule microarray); experiment: Noggin binders on small-molecule microarray, primary screen, biochemical, 635/667 nm fluorescence (AID 1095); details: 635 nm fluorescence, higher = more signal;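 further: score merges 667 nm feature fluorescence with signal to noise over triplicate slides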
[19] = molecular target: Neurogenic locus notch homolog protein 3 (Homo sapiens) (UniProt Q9UM47); experiment: NOTCH3 binders on small-molecule microarray, primary screen, biochemical, 635/667 nm fluorescence (AID 1096); details: NOTCH3 binding, 635 nm fluorescence, higher = more signal
[20] = small-molecule microarray binders of probe aEGFR, primary screen, biochemical, biotinylated probe, 635/667 nm fluorescence (AID 1097); details: higher = more signal;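 further: probe is a biotinylated anti-EGFR antibody binding compounds printed on slides; score combines fluorescence near 667 nm and signal to noise of each spot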

Neurogenic locus notch homolog protein 2 (Homo sapiens), sequence (Q04721 whole entry, looked up, canonical isoform): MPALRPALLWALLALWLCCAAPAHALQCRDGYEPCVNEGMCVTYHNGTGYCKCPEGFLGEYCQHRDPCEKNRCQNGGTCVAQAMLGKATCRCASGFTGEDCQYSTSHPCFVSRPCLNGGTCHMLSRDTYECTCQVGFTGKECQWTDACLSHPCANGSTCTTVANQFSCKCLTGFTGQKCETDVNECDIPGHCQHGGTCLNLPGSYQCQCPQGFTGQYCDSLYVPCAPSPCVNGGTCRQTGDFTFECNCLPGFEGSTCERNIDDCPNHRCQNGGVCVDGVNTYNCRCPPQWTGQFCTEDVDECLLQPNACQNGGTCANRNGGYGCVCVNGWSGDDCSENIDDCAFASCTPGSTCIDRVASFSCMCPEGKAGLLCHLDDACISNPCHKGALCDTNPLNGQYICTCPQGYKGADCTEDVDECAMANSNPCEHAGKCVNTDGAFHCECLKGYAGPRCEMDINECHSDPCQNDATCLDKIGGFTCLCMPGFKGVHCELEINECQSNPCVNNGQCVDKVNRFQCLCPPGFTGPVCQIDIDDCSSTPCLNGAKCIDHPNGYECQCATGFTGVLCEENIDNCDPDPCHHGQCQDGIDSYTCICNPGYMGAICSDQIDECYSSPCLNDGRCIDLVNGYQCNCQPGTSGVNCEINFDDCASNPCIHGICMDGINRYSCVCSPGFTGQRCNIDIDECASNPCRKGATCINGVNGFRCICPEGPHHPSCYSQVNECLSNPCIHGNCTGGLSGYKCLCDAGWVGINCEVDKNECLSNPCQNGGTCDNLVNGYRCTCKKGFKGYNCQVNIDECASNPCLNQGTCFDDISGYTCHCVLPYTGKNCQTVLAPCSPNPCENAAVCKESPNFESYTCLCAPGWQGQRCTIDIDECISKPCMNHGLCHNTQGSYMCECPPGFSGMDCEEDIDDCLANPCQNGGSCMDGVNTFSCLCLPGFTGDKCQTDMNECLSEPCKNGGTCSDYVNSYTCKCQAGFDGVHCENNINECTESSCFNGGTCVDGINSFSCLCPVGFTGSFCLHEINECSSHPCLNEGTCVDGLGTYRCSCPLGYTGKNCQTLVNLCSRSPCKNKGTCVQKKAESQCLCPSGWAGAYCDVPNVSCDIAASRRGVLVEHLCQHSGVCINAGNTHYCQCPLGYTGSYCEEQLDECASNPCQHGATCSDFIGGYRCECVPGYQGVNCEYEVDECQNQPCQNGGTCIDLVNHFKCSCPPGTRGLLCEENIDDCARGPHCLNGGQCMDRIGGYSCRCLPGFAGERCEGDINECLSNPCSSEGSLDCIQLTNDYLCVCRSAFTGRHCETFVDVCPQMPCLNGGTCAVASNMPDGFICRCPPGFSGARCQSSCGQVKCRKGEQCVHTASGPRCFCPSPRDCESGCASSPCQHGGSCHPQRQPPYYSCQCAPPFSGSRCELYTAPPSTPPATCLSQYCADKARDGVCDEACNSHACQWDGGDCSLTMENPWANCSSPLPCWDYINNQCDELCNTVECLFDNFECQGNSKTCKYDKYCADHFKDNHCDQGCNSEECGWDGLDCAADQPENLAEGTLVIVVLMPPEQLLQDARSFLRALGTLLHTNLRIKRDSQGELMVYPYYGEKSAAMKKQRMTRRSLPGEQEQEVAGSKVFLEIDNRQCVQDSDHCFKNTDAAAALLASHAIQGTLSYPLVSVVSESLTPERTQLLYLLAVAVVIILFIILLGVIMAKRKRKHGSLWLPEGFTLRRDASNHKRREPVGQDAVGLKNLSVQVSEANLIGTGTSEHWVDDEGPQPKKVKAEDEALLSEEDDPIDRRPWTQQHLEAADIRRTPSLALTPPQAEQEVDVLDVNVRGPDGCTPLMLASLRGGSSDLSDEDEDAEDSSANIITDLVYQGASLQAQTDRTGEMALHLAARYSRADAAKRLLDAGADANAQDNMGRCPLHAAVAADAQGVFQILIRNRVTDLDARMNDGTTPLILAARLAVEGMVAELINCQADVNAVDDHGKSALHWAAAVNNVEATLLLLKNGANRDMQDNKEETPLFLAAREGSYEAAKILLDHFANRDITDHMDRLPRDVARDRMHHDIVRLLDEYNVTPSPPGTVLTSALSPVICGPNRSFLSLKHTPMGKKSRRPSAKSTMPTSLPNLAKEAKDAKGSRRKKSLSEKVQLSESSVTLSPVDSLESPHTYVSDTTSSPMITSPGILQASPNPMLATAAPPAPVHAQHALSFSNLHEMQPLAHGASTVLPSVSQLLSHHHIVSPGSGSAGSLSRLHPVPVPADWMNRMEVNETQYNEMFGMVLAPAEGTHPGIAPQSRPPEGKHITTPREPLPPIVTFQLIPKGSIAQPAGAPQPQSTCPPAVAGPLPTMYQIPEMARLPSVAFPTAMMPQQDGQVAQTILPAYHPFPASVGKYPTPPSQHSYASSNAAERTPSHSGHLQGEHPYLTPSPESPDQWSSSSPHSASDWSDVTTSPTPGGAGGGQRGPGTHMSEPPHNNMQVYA
Neurogenic locus notch homolog protein 3 (Homo sapiens), sequence (Q9UM47 whole entry, looked up): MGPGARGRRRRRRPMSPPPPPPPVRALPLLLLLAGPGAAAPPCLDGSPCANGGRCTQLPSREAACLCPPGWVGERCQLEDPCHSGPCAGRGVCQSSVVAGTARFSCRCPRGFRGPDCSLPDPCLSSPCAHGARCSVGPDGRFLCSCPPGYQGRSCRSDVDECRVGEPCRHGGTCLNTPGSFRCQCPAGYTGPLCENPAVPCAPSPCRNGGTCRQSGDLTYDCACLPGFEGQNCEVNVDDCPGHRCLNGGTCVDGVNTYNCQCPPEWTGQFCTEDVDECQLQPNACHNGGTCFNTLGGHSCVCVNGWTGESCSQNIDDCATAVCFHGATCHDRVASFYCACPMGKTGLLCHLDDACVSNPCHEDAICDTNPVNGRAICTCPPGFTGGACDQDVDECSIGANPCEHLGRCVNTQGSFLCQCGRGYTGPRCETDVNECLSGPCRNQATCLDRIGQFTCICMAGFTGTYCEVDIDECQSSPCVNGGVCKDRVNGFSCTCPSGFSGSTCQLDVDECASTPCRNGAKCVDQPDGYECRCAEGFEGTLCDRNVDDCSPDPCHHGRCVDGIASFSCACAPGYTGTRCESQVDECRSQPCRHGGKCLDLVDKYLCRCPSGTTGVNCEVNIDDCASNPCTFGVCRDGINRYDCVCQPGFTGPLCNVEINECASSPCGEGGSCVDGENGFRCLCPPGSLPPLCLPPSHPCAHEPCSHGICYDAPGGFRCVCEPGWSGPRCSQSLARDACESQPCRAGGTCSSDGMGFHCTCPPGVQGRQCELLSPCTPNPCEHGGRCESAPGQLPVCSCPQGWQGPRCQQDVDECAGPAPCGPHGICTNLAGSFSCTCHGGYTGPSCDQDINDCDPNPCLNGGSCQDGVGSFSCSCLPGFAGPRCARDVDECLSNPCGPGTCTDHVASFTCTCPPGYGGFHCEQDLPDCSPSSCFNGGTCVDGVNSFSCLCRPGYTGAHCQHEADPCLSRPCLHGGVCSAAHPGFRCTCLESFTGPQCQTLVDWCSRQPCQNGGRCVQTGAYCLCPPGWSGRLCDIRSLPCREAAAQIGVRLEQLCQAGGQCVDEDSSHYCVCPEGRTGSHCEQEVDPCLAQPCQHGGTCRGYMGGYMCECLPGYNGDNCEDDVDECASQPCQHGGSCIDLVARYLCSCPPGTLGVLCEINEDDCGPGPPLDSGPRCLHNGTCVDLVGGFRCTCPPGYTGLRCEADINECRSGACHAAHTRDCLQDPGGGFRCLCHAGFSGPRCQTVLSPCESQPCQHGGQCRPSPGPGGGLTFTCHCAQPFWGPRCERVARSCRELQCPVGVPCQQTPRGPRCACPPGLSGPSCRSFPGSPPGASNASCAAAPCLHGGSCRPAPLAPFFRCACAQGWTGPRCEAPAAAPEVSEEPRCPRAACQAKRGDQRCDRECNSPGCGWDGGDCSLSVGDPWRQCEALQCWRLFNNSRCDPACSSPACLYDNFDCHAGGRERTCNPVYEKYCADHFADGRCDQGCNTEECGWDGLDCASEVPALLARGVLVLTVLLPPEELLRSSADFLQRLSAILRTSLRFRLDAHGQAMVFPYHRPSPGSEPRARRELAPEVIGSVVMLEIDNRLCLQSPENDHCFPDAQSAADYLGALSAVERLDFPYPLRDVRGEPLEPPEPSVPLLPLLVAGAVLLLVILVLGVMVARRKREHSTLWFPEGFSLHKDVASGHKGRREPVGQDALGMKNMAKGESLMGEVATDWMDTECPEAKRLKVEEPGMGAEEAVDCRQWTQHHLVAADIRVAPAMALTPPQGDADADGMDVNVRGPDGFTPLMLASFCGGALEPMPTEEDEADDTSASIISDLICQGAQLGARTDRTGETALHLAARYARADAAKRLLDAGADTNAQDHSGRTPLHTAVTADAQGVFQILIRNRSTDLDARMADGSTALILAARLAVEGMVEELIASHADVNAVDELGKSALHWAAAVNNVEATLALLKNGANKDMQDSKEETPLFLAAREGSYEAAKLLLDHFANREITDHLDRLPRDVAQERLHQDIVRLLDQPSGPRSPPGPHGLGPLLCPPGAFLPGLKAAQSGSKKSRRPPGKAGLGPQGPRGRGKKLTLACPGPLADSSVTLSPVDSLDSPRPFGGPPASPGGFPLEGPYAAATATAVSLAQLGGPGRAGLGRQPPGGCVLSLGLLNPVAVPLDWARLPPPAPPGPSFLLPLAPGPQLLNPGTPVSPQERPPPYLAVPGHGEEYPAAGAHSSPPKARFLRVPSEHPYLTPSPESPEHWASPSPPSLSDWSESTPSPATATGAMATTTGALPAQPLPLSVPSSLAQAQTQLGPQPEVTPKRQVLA

SMILES | composite z-score [1] | composite z-score [2] | composite z-score [3] | composite z-score [4] | composite z-score [5] | composite z-score [6] | composite z-score [7] | z-score [8] | composite z-score [9] | composite z-score [10] | composite z-score [11] | z-score [12] | z-score [13] | z-score [14] | composite z-score [15] | z-score [16] | composite z-score [17] | composite z-score [18] | composite z-score [19] | composite z-score [20]
O=C1C2=CC[C@H]3C(=O)N(c4cccc(Oc5ccccc5)c4)C(=O)[C@H]3[C@H]2[C@H](O)[C@@H]2O[C@H]12 | -0.476 | 0.337 | -0.14 | 0.258 | -0.139 | 0.0597 | 0.129 | -0.492 (inactive) | 0.373 | -0.184 | 0.435 | 0.135 (inactive) | -0.974 (inactive) | -0.147 (inactive) | -0.122 | -0.425 (inactive) | -0.139 | 0.744 | 0.92 | -0.0219
CC(C)=CCCC(C)=CCON=C1C[C@@H](O)[C@@H](O)[C@@H]2[C@@H]3C(=O)N(c4cccc(Oc5ccccc5)c4)C(=O)[C@@H]3CC[C@@H]12 | -0.473 | -0.314 | -0.0962 | 0.341 | 0.521 | 0.938 | 0.972 | 0.508 (inactive) | 0.34 | -0.0994 | 0.355 | 0.164 (inactive) | -0.153 (inactive) | -0.184 (inactive) | 1.15 | 0.951 (inactive) | -0.124 | -0.283 | 0.751 | -0.0302
CO[C@H]1COC(=O)CC=C[C@@H](C)[C@H](NS(=O)(=O)c2ccc(C)cc2)COC(=O)CCC[C@@H]1C | -0.366 | 0.906 | -0.154 | 0.21 | 0.18 | -0.25 | 0.185 | 0.408 (inactive) | -0.225 | -0.635 | 1.1 | -0.419 (inactive) | 0.14 (inactive) | -0.726 (inactive) | -0.401 | -0.0537 (inactive) | -0.122 | 0.676 | 0.77 | -0.067
C[C@@H]1C=CCC(=O)OC[C@H]2O[C@@H](C=C[C@@H]2O)[C@H](C)C=CCC(=O)OC1 | -0.711 | 2.13 | -0.175 | -0.32 | -0.302 | -1.03 | 0.765 | -1.28 (inactive) | -0.291 | 0.28 | 1.55 | -2.12 (inactive) | -1.24 (inactive) | -0.618 (inactive) | -1.24 | -0.293 (inactive) | -0.254 | 1.86 | 0.595 | -0.0455
CCC1=NOC(CCC2CC(OC(=O)NCc3cccc4c3OCO4)CC3(CCCC(COC(=O)NCCc4ccccc4OC)O3)O2)C1 (stereo not given) | -0.173 | 0.13 | -0.0466 | 0.504 | 0.608 | 0.796 | 0.793 | 1.02 (inactive) | 0.243 | -0.151 | 1.26 | -0.873 (inactive) | 0.168 (inactive) | 0.327 (inactive) | 2.38 | 1.11 (inactive) | -0.099 | 0.079 | 0.53 | -0.0424
C#CCCCON=C1C[C@@H](O)[C@@H](O)[C@@H]2[C@@H]3C(=O)N(c4ccc(F)cc4F)C(=O)[C@@H]3CC[C@@H]12 | -0.398 | 1.69 | -0.138 | 0.103 | 0.329 | 0.0095 | -0.114 | -0.236 (inactive) | 0.0638 | 0.235 | 0.108 | -0.326 (inactive) | -0.117 (inactive) | -1.3 (inactive) | -0.261 | 0.336 (inactive) | -0.124 | 0.561 | 0.0521 | -0.112
C[C@@H](c1ccccc1)N1C(=O)[C@H]2[C@H]3[C@H](O)[C@H](O)CC(=NO[C@@H]4O[C@H](CO)[C@@H](O)[C@H](O)[C@H]4O)[C@@H]3CC[C@H]2C1=O | -0.395 | 0.764 | -0.0428 | 0.306 | 0.641 | -0.319 | 0.752 | 0.19 (inactive) | 0.205 | -0.0618 | 0.0967 | 0.114 (inactive) | 0.149 (inactive) | -0.967 (inactive) | 0.652 | 0.345 (inactive) | -0.126 | 0.111 | 0.372 | 0.0271
C[n+]1ccc(-c2ccc(CO)cc2)cc1 | 0.772 | -0.688 | -0.131 | -0.116 | 1.08 | 0.0728 | 0.0658 | 0.65 (inactive) | -0.0846 | 0.0053 | 1.37 | -1.14 (inactive) | -0.902 (inactive) | 3.9 (inactive) | -0.202 | 0.917 (inactive) | 0.149 | 0.634 | 1.06 | -0.188
C#CCCCON=C1[C@H]2CCn3c(=O)n(C)c(=O)n3[C@H]2[C@H](O)[C@@H]2O[C@H]12 | -0.454 | 0.588 | 0.0624 | 0.382 | 1.05 | -0.0714 | 0.58 | 0.678 (inactive) | 0.159 | 0.535 | -0.677 | 0.516 (inactive) | -0.377 (inactive) | 0.658 (inactive) | -0.0133 | -0.305 (inactive) | -0.132 | 1.18 | 0.891 | -0.148
CCOC(=O)NN=C1C[C@@H](O)[C@@H](O)[C@@H]2[C@@H]3C(=O)N(Cc4ccc5c(c4)OCO5)C(=O)[C@@H]3CC[C@H]12 | -0.428 | 0.0687 | -0.113 | -0.388 | -0.434 | 0.279 | 0.678 | 0.855 (inactive) | 0.625 | -0.0645 | 0.667 | -0.126 (inactive) | 0.119 (inactive) | -0.6 (inactive) | 2.31 | 0.203 (inactive) | -0.289 | 0.303 | -0.578 | -0.0978
